The list is not random: actives were taken first. Their share in the collection is about 7.2%.
RE007 growth inh: less growth of the S. pombe RE007 Vpr strain; Potency, µM (series often up to 92.2 µM), hits mostly inhibitors; AID 651644; actives 0.21% (n = 360,000); S. pombe RE007 Vpr strain, BacTiter-Glo ATP luminescence, 24 h; active = well fitted falling curve with a large enough effect; inconclusive = small, poorly fitted or top-dose-only effect; inactive = no such curve, though single readings can be large or run the other way; note: nearly all actives have a fitted effect of over 50% in size
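Fission yeast RE007 carrying one integrated HIV-1 vpr copy, seeded at OD 0.01 in PMG+AL medium with 23 nL pinned compound. Grown 24 h at 30 degrees; viability read by BacTiter-Glo luminescence after 5 min.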
Lassa entry inh: inhibitors of Lassa virus binding or cell entry; Lassa virus pseudotype entry inhibition, cell reporter; Potency, µM (series often up to 37.9 µM), actives largely listed as inhibitors; actives 1.2% (n = 300,000); AID 540256; calls by dose curve; tested in HEK293 cells; note: nearly all actives have a fitted effect of over 50% in size
HCV inh: blocks hepatitis C virus; Potency, µM (highest dose often 41.8 µM), most hits filed as inhibitors; Huh7.5.1 HCVcc-Cre infection, luciferase reporter, 44 h; actives 3.4% (n = 340,000); AID 651820
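Infectious HCV cell culture screen: compound-treated cells (1,000/well, pre-plated 4 h) are infected with HCVcc-Cre at roughly 0.5 moi and grown 44 h. Infection is quantified by luciferase signal after 15 min substrate incubation at room temperature.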
FMDV antiviral: blocks foot and mouth disease virus; FMDV antiviral cell-based qHTS; Potency, µM (doses to about 57.9 µM), actives largely listed as inhibitors; actives 1.2% (n = 410,000); AID 1159524; calls by dose curve; tested in HEK293T cells; note: read-out not given here; nearly all actives have a fitted effect of over 45% in size
Sm TGR block: blocks Schistosoma mansoni thioredoxin glutathione reductase; Potency, µM (top dose mostly 114 µM), hits mostly inhibitors; Q962Y6; actives 3% (n = 360,000); AID 485364; purified TGR, DTNB reduction, TNB absorbance 405 nm; note: nearly all actives have a fitted effect of over 60% in size
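Kinetic colorimetric format: TGR-catalysed, NADPH-driven DTNB reduction monitored via TNB absorbance. Enzyme dispensed at 20 nM; compound exposure 15 min at room temperature before reaction start.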
Marburg entry inh: inhibitors of Marburg virus binding or cell entry; Marburg virus pseudotyped entry inhibition, cell reporter; Potency, µM (highest dose often 37.8 µM), usual class: inhibitors; actives 1.8% (n = 300,000); calls by dose curve; tested in HEK293 cells
Numbers stand for hits; - = inactive; ? = inconclusive; . = no result given. Unless noted, calls come from the whole dose curve; as a rule, active = well fitted curve in the direction sought with a large enough effect; inconclusive = small, poorly fitted or top-dose-only effect, or another doubt; inactive = no such curve, though single readings can be large; an effect the other way counts as inactive or inconclusive.

SMILES | RE007 growth inh | Lassa entry inh | HCV inh | FMDV antiviral | Sm TGR block | Marburg entry inh
Cc1ccc(NC(=O)c2ccc3nc(Cc4ccccc4)oc3c2)cc1F | . | - | . | - | - | .
Cc1nn(C)c(C)c1NC(=O)CCCSc1nc(-c2ccco2)cc(C(F)(F)F)n1 | - | - | 2.2µM | ? | - | ?
COc1ccc(CCNC(=O)c2ccc(CS(=O)(=O)Cc3cccc(C)c3)o2)cc1OC | - | ? | 22.4µM | 39.8µM | - | ?
Cc1ccc(S(=O)(=O)CCSC(=N)N)cc1 | - | ? | 10µM | ? | . | ?
COc1cccc(S(=O)(=O)N(C)C[C@H]2OCc3cnnn3CCCC(=O)N([C@H](C)CO)C[C@@H]2C)c1 | - | . | . | - | . | .
O=C1NC(=O)N(c2ccccc2)C(=O)/C1=C\C=C\c1ccccc1 | - | - | ? | 13µM | 14µM | -
O=S(=O)(CC(CN1CCCC1)N1CCCC1)c1ccc2ccccc2c1 (stereo unspecified) | - | 10.3µM | 10µM | - | 15.8µM | 18.3µM
O=C1NC(c2cccnc2)Nc2sc3c(c21)CCCC3 (stereo unspecified) | - | - | - | - | 45µM | ?
Cc1ccc2nc(N(CCCN(C)C)C(=O)c3ccco3)sc2c1 | - | - | 10µM | - | - | .
COc1cccc(-c2cncnc2NCc2cccnc2)c1 | . | . | . | - | . | .
Cc1cccc2cc(-c3ccccc3)c(-c3ccccc3)c[n+]12 | - | 11µM | ? | ? | - | ?
CC1(C(=O)Nc2ccc3nc[nH]c3c2)CCN1C(=O)Cc1ccc(-c2ccccc2)cc1 (stereo unspecified) | - | . | . | 32µM | . | .
Cc1cc(CNC[C@H]2O[C@@H](n3cnc(C(N)=O)n3)[C@H](O)[C@@H]2O)c(C)n1-c1cccnc1 | - | . | ? | - | . | .
Cc1ccc(CN(Cc2ccco2)C(=O)c2ccc(Cl)cc2)o1 | . | - | . | - | - | -
Cc1ccccc1OCCNC(=S)Nc1ccccc1 | - | ? | ? | - | - | ?
N=c1ccn(Cc2ccc(Cl)c(Cl)c2)cc1 | ? | - | 3.5µM | ? | - | ?
CC(C)(C)C1CCc2c(sc(NC(=O)c3ccc(Cl)cc3)c2C(=O)NCc2ccco2)C1 (stereo unspecified) | . | - | . | - | - | -
CCOC(=O)N1CCC2CC1c1cc(-c3cccc(OC)c3)ccc12 (stereo unspecified) | - | . | - | ? | . | .
COc1cc(Cl)c(C)cc1NC(=O)c1cc2ccc3cccnc3c2[nH]1 | . | - | . | - | - | .
COc1ccc(-c2noc(CSc3nnc(C)n3-c3ccc(F)cc3)n2)cc1 | . | - | . | - | - | -
NC(=O)c1ccc[n+](CC(=O)c2ccc(NC(=O)c3ccccc3)cc2)c1 | - | ? | - | - | - | ?
CCOC(=O)c1cccc(NC(=O)Cn2c(=O)nc(-c3ccccc3)c3ccccc32)c1 | . | - | . | - | - | .
COC(=O)c1cc2oc3ccccc3c2n1CC(=O)Nc1ccc(Cl)cc1F | . | . | . | - | - | -
Cn1c(Cl)nc2ccccc21 | - | - | - | - | - | -
CCN1C(=NCCCOC(C)C)NC(c2ccccc2)C(C(=O)OC)=C1C (stereo unspecified) | . | ? | . | . | . | -
SMILES | RE007 growth inh | Lassa entry inh | HCV inh | FMDV antiviral | Sm TGR block | Marburg entry inh
O=C(CSc1nc(Nc2ccccc2)nc(N2CCOCC2)n1)Nc1ccc([N+](=O)[O-])cc1 | - | - | 11.2µM | - | - | ?
O=C(O)C1C(c2ccccc2)=C1c1ccc(Br)cc1 (stereo unspecified) | - | . | . | - | . | .
O=C(CSc1nc2cccnc2n1Cc1ccccc1)N1CCCC1 | - | - | ? | - | - | -
CCOc1cc(/C=C\[N+](=O)[O-])ccc1OCC(=O)Nc1ccccc1C | . | . | 11µM | 25µM | - | -
CC(C)Cc1nc2oc3c(NCC4CCCO4)ncnc3c2c2c1CCC2 (stereo unspecified) | - | - | 14.1µM | ? | - | ?
O=C1NC(c2ccccn2)Nc2sc3c(c21)CCC3 (stereo unspecified) | ? | - | - | - | 32µM | -
Nc1ccc(-c2cc3ccccc3oc2=O)cc1 | - | 0.71µM | - | 1.1µM | - | ?
CCOC(=O)CNC(=O)CSc1ncnc2c1cnn2-c1ccc(Cl)cc1 | - | - | - | - | - | -

High-throughput results (PubChem BioAssay)
